Shown are actives, neighbours in structure and some others; about 3% of the full set was active somewhere.
GDH-TPI inh: GDH-TPI coupled enzyme inhibition counter-screen; actives 1.2% (n = 360,000); inhibition, % at 4.8 µM; GDH-TPI coupled enzyme counterscreen, NADH absorbance; in the data active means inhibition above about 30%;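 further: 0% = DMSO wells and 100% = wells lacking the enzyme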
FBA Mtb inh: Mtb fructose-bisphosphate aldolase inhibition; purified M. tuberculosis FBA, fluorescence read-out; inhibition, % at 1 µM; actives 2.3% (n = 360,000); in the data active means inhibition above about 27%;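 further: 0% = vehicle and 100% = reference inhibitor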
Target sequence (P9WQA3 whole entry, looked up): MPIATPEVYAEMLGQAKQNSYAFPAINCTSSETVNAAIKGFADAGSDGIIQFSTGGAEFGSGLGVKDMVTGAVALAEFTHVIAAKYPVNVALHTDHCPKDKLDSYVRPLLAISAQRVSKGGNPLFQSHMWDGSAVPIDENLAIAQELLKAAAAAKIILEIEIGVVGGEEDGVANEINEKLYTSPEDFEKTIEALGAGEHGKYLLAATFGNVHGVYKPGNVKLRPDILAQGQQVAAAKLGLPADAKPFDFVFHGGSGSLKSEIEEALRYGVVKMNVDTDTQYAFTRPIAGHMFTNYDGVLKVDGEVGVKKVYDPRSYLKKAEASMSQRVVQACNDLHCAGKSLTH
BioA inh: inhibitors of Mycobacterium tuberculosis BioA enzyme | actives 0.096% (n = 360,000) | purified M. tuberculosis BioA enzyme, plate reader | AID 602481 | inhibition, % at 9.99 µM; in the data active means inhibition above about 40%
Vc quorum ag: induces V. cholerae light production without autoinducers; activation, % at 18.7 µM; actives 0.16% (n = 350,000); V. cholerae BH1578 lux reporter, luminescence, 6 h; in the data active means activation mostly above about 9.7%, no sharp cut-off
Active calls of the source: *; i = inactive; . = no result shown; + = active, no number.

SMILES	GDH-TPI inh	FBA Mtb inh	BioA inh	Vc quorum ag
CC(=O)N1CCN(CCN2C(C)=CC(=C(C#N)C#N)C=C2C)CC1	11	2	3	1
CCNC(=S)N/N=C/c1ccc(OCc2ccc(C(=O)OC)cc2)cc1	33*	2	.	-1
O=C(CCN1CCCCC1)NCC[C@@H]1CC[C@@H](NS(=O)(=O)c2cccc(F)c2)[C@@H](CO)O1	.	.	-3	.
O=c1[nH]c(=S)n(C2CC2)c(O)c1/C=N/Nc1ccccc1	19	-5	-1	-1
O=C(COc1ccc2c3c(c(=O)oc2c1)CCC3)Nc1ccc(CCO)cc1	10	9	-2	0
Cc1cccn2c(=O)c3cc(C(=O)NCC4CCCO4)c(=N)n(C4CCCCC4)c3nc12 (centres undefined)	7	+	0	0
CC(=O)n1cc(/C=N/NC(=O)c2ccc([N+](=O)[O-])cc2)c2ccccc21	32*	-2	-1	0
COc1ccc(CNC(=O)C[C@H]2C[C@H]3c4cc(NS(=O)(=O)c5ccc(F)cc5)ccc4O[C@H]3[C@@H](CO)O2)cc1	.	.	0	.
CC1CN(c2oc(-c3cccs3)nc2C#N)CC(C)O1 (centres undefined)	20	+	.	i
CC(=O)Oc1ccc2c(=O)c(/C=N/c3cc(=O)[nH]c(=S)[nH]3)coc2c1	54*	-3	-1	0
CC(NC(=O)c1ccc(=O)oc1)c1ccccc1 (centres undefined)	59*	0	0	2
COc1ccc(C(=O)N/N=C/C(Br)=C/c2ccccc2)cc1	31*	-8	.	0
Clc1cc2nc3ccccn3c2cc1Cl	12	140*	.	-3
Cc1ccc(-c2cc(C(=O)N/N=C/C=C/c3ccccc3)n[nH]2)s1	24	2	0	i
CC1(CC(=O)N/N=C/c2cc(Br)c(O)cc2O)OCCO1	48*	3	-1	2
C[C@@H]1CN([C@@H](C)CO)C(=O)c2cc(-c3ccc(C#N)cc3)cnc2O[C@H]1CN(C)C(=O)Nc1ccc(F)cc1	.	.	-1	.
Cc1cccc(NC(=S)N/N=C/c2c[nH]c3ccccc23)c1	36*	2	0	i
O=C(C[C@@H]1CC[C@@H](NC(=O)Nc2ccccc2F)[C@H](CO)O1)NCc1ccccc1	.	.	2	.
O=C1CCC/C1=C/Nc1ccc(Cl)cc1	32*	-2	.	1
CSc1nc(N)c(C#N)c(-c2ccc(Cl)cc2)c1C#N	33*	4	-2	-1
COc1cc(OC)c(OC)cc1C=Cc1ccc2ccccc2n1	31*	7	0	i
CN(C)c1ccc(/C=N/NC(=O)c2cnc3ccccc3c2)cc1	32*	-2	-1	-1
COc1ccc(C(=O)Nc2cccc([N+](=O)[O-])c2)cc1Br	2	2	1	1
COc1ccc(S(=O)(=O)Nc2ccc3c(c2)C(=O)N([C@H](C)CO)C[C@@H](C)[C@@H](CN(C)S(=O)(=O)c2c(C)noc2C)OCCCC[C@H](C)O3)cc1	.	.	-1	.
COC(CN(C(=O)CCl)C(C(=O)NC1CCCCC1)c1ccc(Cl)cc1)OC (centres undefined)	-11	-1	-2	i
SMILES	GDH-TPI inh	FBA Mtb inh	BioA inh	Vc quorum ag
COc1cccc(-c2nn(C)c3sc(C(=O)NCc4ccco4)cc23)c1	17	48*	1	i
C[C@H]1CN([C@@H](C)CO)C(=O)c2cc(-c3cncnc3)cnc2O[C@@H]1CN(C)C(=O)Cc1ccccn1	.	.	0	.
O=C(O)COc1ccc2c(c1)O/C(=C\c1cccs1)C2=O	42*	5	-2	i
CC(=O)N(C)C[C@@H]1Oc2ncc(-c3cccc(F)c3)cc2C(=O)N([C@@H](C)CO)C[C@H]1C	.	.	0	.
O=C(N/N=C/c1ccncc1)c1cc2c(ccc3ccccc32)o1	47*	3	-2	i
O=C(c1nc2nc(-c3ccccc3)cc(C(F)(F)F)n2n1)N1CCOCC1	13	19	0	-1
CC1(c2ccc3ccccc3c2)NC(=O)N(CC(=O)N2CCN(Cc3ccccc3)CC2)C1=O (centres undefined)	-1	4	0	i
CCSc1nnc(NC(=O)c2ccc(C)o2)s1	32*	0	0	i
CCCOc1ccc(C2C(C(=O)OC)=CN(CCOC)C=C2C(=O)OC)cc1	-3	+	1	.
O=C(C1=C[C@H](c2csc3ccccc23)C[C@H](OCCCCO)O1)N1CCCCCCC1	.	.	-2	.
O=C(C[C@H]1CC[C@@H]2[C@H](COC[C@@H](O)CN2S(=O)(=O)c2ccccc2)O1)NCc1ccc2c(c1)OCO2	.	.	-1	.
COc1ccccc1-c1c(C)oc2c(CN3CCN(CCO)CC3)c(O)ccc2c1=O	14	176*	.	0
COCC(=O)N1C[C@@H](C)[C@H](OC)CN(C)C(=O)c2ccc(NC(=O)c3ccccc3)cc2OC[C@@H]1C	.	.	-5	.
COc1ccc(OC)c(/C=N/NC(=O)Cn2ccnc2C)c1	14	165*	.	1
CO[C@H]1CN(C)C(=O)c2ccc(NC(=O)c3ccc(F)cc3)cc2OC[C@@H](C)N(C)C[C@H]1C	.	.	-2	.
Cc1ccc(S(=O)(=O)c2c(N)n(CCCN(C)C)c3nc4ccccc4nc23)cc1	42*	128*	-1	i
COc1c2ccoc2nc2c(OC)c(OC[C@@H](O)C(C)(C)O)ccc12	23	146*	-1	-3
Cc1ccc(NC(=O)CN(C)C(=O)c2cc(-c3ccco3)nc3ccccc23)cc1	11	19	-2	i
CC(=O)N(C)c1ccc(NC(=S)NC(=O)/C=C/c2ccco2)cc1	40*	-7	1	-2
O=C(c1nc2nc(-c3cccs3)cc(C(F)(F)F)n2n1)N1CCN(Cc2ccccc2)CC1	22	145*	-4	.
C/C(=N\Nc1ccc(Cl)c(C(=O)O)c1)c1ccccn1	37*	1	.	0
CCN(C[C@H]1N[C@@](Cc2ccccc2)(C(=O)OC)[C@H]2C(=O)N(Cc3ccccc3)C(=O)[C@@H]12)S(=O)(=O)c1ccc(-c2ccccc2)cc1	32*	5	-1	0
CC(N=Cc1c(O)n(C2CC2)c(=S)[nH]c1=O)c1ccccc1 (centres undefined)	35*	-3	.	-1
CO[C@@H]1CN(C)C(=O)c2ccc(NS(C)(=O)=O)cc2OC[C@H](C)N(CC2CCCCC2)C[C@@H]1C	.	.	2	.
O=c1[nH]nc(N/N=C/c2ccccc2OC(F)F)c(=O)[nH]1	42*	3	0	i
CC(C)n1c(O)c(N=NC(=O)CNC(=O)Cc2ccc(Cl)cc2)c2ccccc21	29	-3	1	i
Cn1cnc(S(=O)(=O)N2CC[C@@H]3[C@H](CO)Nc4ccc(C#Cc5ccc(F)cc5)cc4[C@@H]32)c1	.	.	0	.
CCCNC(=O)c1cc2ccccc2c(=O)o1	10	7	1	i
CCOC(=O)/C(C#N)=C/N=c1ccc(C)cn1C	39*	2	3	i
CO[C@@H]1CN(C)C(=O)c2cc(NC(=O)C3CCC3)ccc2OC[C@H](C)N(Cc2nccs2)C[C@@H]1C	.	.	0	.

Source: PubChem
